A selection: hits, their analogues and other compounds. The true share with any hit is near 3.3%.
HTT cytoprotect: qHTS Multiplex Assay to Identify Dual Action Probes in a Cell Model of Huntington: Cytoprotection (ATP); Potency, µM (series often up to 56.4 µM), most hits filed as activators; AID 1471, 2008; hit rate 0.14% among 230,000; PC12 HTT-Q103 induced, cytoprotection, ATP luminescence, 40 h; further: nearly all actives have a fitted effect of over 45% in size
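Quantitative HTS on tebufenozide-induced (100 nM) PC12 cells expressing HTTQ103 exon 1–GFP; compounds tested as a concentration series; survival measured via cellular ATP.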
PNC assembly inh: High Content Assay for Compounds that inhibit the Assembly of the Perinucleolar Compartment | PC3M PTB-GFP, PNC prevalence imaging, 16 h; stronger effect = lower value | activity change (PNC), negative = inhibition, % at 10 µM | hit rate 3.1% among 140,000 | AID 2417, 2010;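 active means readout at or below -70, meaning at least 70% loss of cells showing the perinucleolar compartment, a nuclear body marking cancer cells; inconclusive means readout between -30 and a set limit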
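Compounds are pinned in duplicate onto adhered PC3M cells stably expressing GFP-tagged PTB and incubated 16 h at 37 C. Cells are then fixed, nuclei stained with Hoechst, and PNC-positive cells counted.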
12-hLO inh: qHTS Assay for Inhibitors of 12-hLO (12-human lipoxygenase) | Potency, µM (doses to about 57.1 µM), usual class: inhibitors | hit rate 0.12% among 150,000 | purified 12-hLO, xylenol orange hydroperoxide absorbance | Polyunsaturated fatty acid lipoxygenase ALOX12 (Homo sapiens), P18054 | AID 1452, 2008; further: nearly all actives have a fitted effect of over 55% in size
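Lipoxygenase turnover measured by absorbance at 573 and 405 nm after Fe-XO development. Human 12hLO 150 nM, arachidonate 40 uM, pH 7.0 Hepes buffer with detergent; 15 min compound preincubation, 30 min reaction.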
HTT aggregate: qHTS Multiplex Assay to Identify Dual Action Probes in a Cell Model of Huntington: Aggregate Formation (GFP). PC12 HttQ103-GFP aggregates, Acumen cytometry, 40 h. Potency, µM (titrated, usually from 46.1 µM), usual class: inhibitors. hit rate 1.1% among 220,000. AID 1688, 2009; further: nearly all actives have a fitted effect of over 60% in size
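Read-out: GFP aggregate count by laser scanning cytometer (488 nm excitation, 500-530 nm emission, 1–25 µm objects >6 SD above background). Cells: PC12, inducible HTTex1-Q103-GFP, 100 nM tebufenozide; compounds titrated.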
NPSR antagonist: qHTS Assay for Antagonists of the Neuropeptide S Receptor: cAMP Signal Transduction; Q6W5P4; CHO-NPSR cells, cAMP TR-FRET, antagonist mode; Potency, µM (series often up to 38.3 µM), actives largely listed as inhibitors; hit rate 1% among 220,000; further: nearly all actives have a fitted effect of over 50% in size
Target sequence (Q6W5P4 whole entry, looked up): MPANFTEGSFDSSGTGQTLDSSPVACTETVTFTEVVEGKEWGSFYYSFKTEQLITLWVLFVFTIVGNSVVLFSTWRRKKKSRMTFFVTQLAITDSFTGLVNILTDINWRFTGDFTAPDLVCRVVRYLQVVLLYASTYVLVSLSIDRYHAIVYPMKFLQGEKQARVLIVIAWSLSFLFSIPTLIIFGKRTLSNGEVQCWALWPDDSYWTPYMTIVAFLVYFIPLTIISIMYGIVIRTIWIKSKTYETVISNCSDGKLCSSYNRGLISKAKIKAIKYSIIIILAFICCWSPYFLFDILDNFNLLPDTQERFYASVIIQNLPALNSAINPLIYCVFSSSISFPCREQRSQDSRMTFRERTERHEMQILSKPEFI
IMPase inh: qHTS Assay for Identifying the Cell-Membrane Permeable IMPase Inhibitors | Inositol monophosphatase 1 (Rattus norvegicus), P97697 | CHO-M1 cells, IP1 accumulation, HTRF TR-FRET ratio | inhibition (IP1 accumulation), % at 46.1 µM | 120,000 tested, under 10 active; active means well fitted curve in the direction sought with a large enough effect in the signal ratio, not every such curve was filed as active; inconclusive means small, poorly fitted or top-dose-only effect, or a change in a side signal; inactive means no such curve, though single readings can be large or run the other way; the % refers to the signal ratio;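 further: cells stimulated with carbachol in lithium chloride buffer; higher means more IMPase inhibition seen as more IP1 and lower FRET ratio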
Target sequence (P97697 whole entry, looked up): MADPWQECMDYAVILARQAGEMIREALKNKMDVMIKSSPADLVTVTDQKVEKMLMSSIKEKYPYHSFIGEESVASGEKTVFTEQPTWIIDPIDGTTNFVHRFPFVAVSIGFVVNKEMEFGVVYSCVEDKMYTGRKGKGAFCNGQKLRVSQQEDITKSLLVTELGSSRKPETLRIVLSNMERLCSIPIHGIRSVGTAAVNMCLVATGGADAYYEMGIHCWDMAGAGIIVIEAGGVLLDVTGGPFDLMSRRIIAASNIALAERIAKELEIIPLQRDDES
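Cellular IMPase inhibition is scored as a rise in cytosolic IP1, detected by competitive TR-FRET between d2-labelled IP1 and a europium anti-IP1 antibody. M1-expressing CHO cells were stimulated with carbachol for 30 min at 37C, with lithium (50 mM LiCl) present in the buffer.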
Hits are given with their value; 0 = inactive; ? = inconclusive; - = no result shown; [ ] = dose if it differs, or a comment. Unless noted, the call rests on the fitted dose curve; in most records, active means well fitted curve in the direction sought with a large enough effect; inconclusive means small, poorly fitted or top-dose-only effect, or another doubt; inactive means no such curve, though single readings can be large; an effect the other way counts as inactive or inconclusive.

SMILES	HTT cytoprotect	PNC assembly inh	12-hLO inh	HTT aggregate	NPSR antagonist	IMPase inh
O=c1c2cc(Br)ccc2nc(-c2ccc([N+](=O)[O-])cc2)n1O	0	-	-	11.2µM	0	-
O=C(Nc1nnc(-c2ccncc2)o1)c1ccccc1	0	-	-	?	0	-
CO[C@H]1COC(=O)C/C=C\[C@@H](C)[C@H](OC)COC(=O)[C@H]2CCCN2C(=O)C/C=C\[C@@H]1C	0[10 µM]	-	-	-	-	-
Cc1ccc(-n2sc3ccccc3c2=O)cc1S(=O)(=O)N1CCCCC1	0[10 µM]	?	3.16µM	?	0	0
C[C@@H]1CC[C@]2(C(=O)O)CC[C@]3(C)C(=CCC4[C@@]5(C)C[C@@H](O)[C@H](O)[C@@](C)(CO)C5CC[C@]43C)C2[C@H]1C (stereo partly drawn)	-	-	0[0.00818 µM]	-	-	-
CC(=O)[C@@H]1[C@@H]2C(=O)N(c3ccc(F)c(Cl)c3)C(=O)[C@@H]2C2c3ccccc3C=CN21 (stereo partly drawn)	0[0.074 µM]	0	0	0	0	0
CCc1onc(C)c1C(=O)Nc1cc(C)ccc1OC	0	0	0	0	0	0
CC(Oc1ccc(Br)cc1)C(=O)NCc1cccnc1 (stereo not drawn)	-	-	0	-	-	-
CSC(N)=NCCC[C@@H](N)C(=O)O	0[1.9 µM]	-	0	-	-	0
CC1(C)C(=O)C(c2ccccc2)=C2CN3C(=O)N(CCc4ccccc4)C(=O)C3(Cc3ccc(C(F)(F)F)cc3)C=C21 (stereo not drawn)	0	-	0	-	-	-
C[C@@H](Cc1ccccc1)Nc1ncnc2c1ncn2[C@@H]1O[C@@H](CO)[C@H](O)[C@@H]1O	0[1.9 µM]	-	?	-	-	0
COc1ccc(CNC(=O)C2COc3ccccc3O2)cc1 (stereo not drawn)	0[10 µM]	-100	0	0	0	0
COc1ccc(CC(=O)Nc2cccc(-c3nnc(-c4ccccc4)o3)c2)cc1OC	0[0.074 µM]	0	0	22µM	?	0
CC(=O)n1cc(C(C[N+](=O)[O-])SCCN)c2ccccc21 (stereo not drawn)	0	0	0	?	10µM	0
Cc1c(N=C2C=C(Br)C(=O)C(Br)=C2)c(=O)n(-c2ccccc2)n1C	0[10 µM]	-	-	?	0	-
COc1ccc(/C=N/NC(=O)C(=O)/C=C2\NC3(CCCC3)Cc3ccccc32)cc1	0[10 µM]	0	0	0	0	0
CC(=O)c1cccc(NS(=O)(=O)c2ccc(N/C=C\C(=O)c3ccc(F)cc3)cc2)c1	0	?	0	10µM	0	0
Cn1c(=O)c2[nH]c([C@@H]3CC(=O)C[C@H](c4nc5c([nH]4)c(=O)n(C)c(=O)n5C)N3)nc2n(C)c1=O	0[10 µM]	-	0[11.4 µM]	-	-	-
O=c1[nH]c2[nH]c(=S)[nH]c(=S)c2[nH]1	0[10 µM]	-	0[11.4 µM]	-	-	-
Cn1cc([N+](=O)[O-])c(C(=O)N(Cc2ccccc2)Cc2ccccc2)n1	2.5µM	0	0	0	0	-
Cc1ccc(C(=O)c2cc([N+](=O)[O-])ccc2N2CCCCC2)cc1	0[10 µM]	-110	0	0	0	-
CC(=O)NC1C(=O)N=C(SCC(=O)Nc2c(C)cccc2C)NC1=O (stereo not drawn)	0[10 µM]	-	-	0	0	-
CC1CCCN(c2ccc([N+](=O)[O-])cc2C(=O)c2ccccc2)C1 (stereo not drawn)	0[10 µM]	-100	0	?	0	-
COc1cccc([C@@H]2Oc3ccc(Br)cc3C[C@H]2OC(=O)NS(=O)(=O)c2ccc(F)cc2)c1	0	-	-	-	-	-
CCc1nnc(NC(=O)C2COc3ccccc3O2)s1 (stereo not drawn)	0	-80	0	0	0	0
SMILES	HTT cytoprotect	PNC assembly inh	12-hLO inh	HTT aggregate	NPSR antagonist	IMPase inh
CCCCCC1=C2CNC(Cc3ccccc3)(C(=O)OC)C=C2C(C)C1=O (stereo not drawn)	0	-	0	-	-	-
COC(=O)CCCCCN1C(=O)NC(c2ccccc2)C(C(=O)OCc2ccccc2)=C1C (stereo not drawn)	0	-92	0	0	0	-
O=C(CNC(=O)c1ccccc1F)Nc1ccccc1C(F)(F)F	0	-	-	0	0	-
CSCCC(NC(=O)c1ccccc1)C(=O)NC1CCCC1 (stereo not drawn)	0	-84	0	0	0	0
Cc1ccc(Cc2cnc(N3C(=N)SC(C)C3=O)s2)cc1 (stereo not drawn)	0	-	-	0	0	-
CCN1C(=O)c2ccccc2S(=O)c2ccc(C(=O)N3CCCC3)cc21 (stereo not drawn)	0[10 µM]	0	0	0	0	?
COc1ccc(-c2nc(NC(=O)c3ccc(OCC(=O)Nc4ccc(F)cc4)c(OC)c3)sc2C)cc1	0[10 µM]	0	0	0	10µM	-
CC(=O)Nc1ccc(OC[C@@H](O)CNC(C)C)cc1	?	-	0	-	-	0
CC1=c2c(oc3cc(O)c(Nc4c(C)cc(O)cc4O)c(C)c23)=CC(=O)C1=Nc1c(C)cc(O)cc1O	0[10 µM]	-	0[11.4 µM]	-	-	-
COc1ccc2c(c1)C(=O)[C@H](OC(=O)NCCOc1ccccc1)[C@@H](c1ccc(OC)c(Br)c1)O2	0	-	-	-	-	-
Cc1cccc(NC(=O)C2CCC(CNS(=O)(=O)c3ccc(Br)s3)CC2)c1 (stereo not drawn)	-	-	-	-	-	0
CC(=NCCc1c(C)[nH]c2ccc(C)cc12)C1=C(O)CC(c2ccccc2)CC1=O (stereo not drawn)	0[10 µM]	?	0	?	0	-
Cc1ccc2nc(N3CCN(C=O)CC3)nc(-c3ccccc3)c2c1	0[10 µM]	-100	0	0	0	0
COc1cccc(NC(=O)c2ccccc2-c2nc(-c3cccc(C)c3)no2)c1	0	-139.2	0	0	0	0
CCOC(=O)CN1C(=O)C(O)=C(C(C)=O)C1c1ccc(F)cc1 (stereo not drawn)	0[0.074 µM]	0	0	0	0	0
COc1cc2c(C#N)c(N3CCCCC3)nc(N)c2c(N)n1	0	0	0	11µM	0	0
Nc1[nH]n(-c2ccccc2)c(=O)c1N=Nc1ccc2ncsc2c1	0[10 µM]	-	-	0[9.22 µM]	0	-
Cc1ccc(CNC(=O)c2cc3c(-c4ccc(Cl)cc4)nn(C)c3s2)o1	0	0	0	8.9µM	0	0
CC[n+]1ccc(/C=C/c2ccc(N(C)C)cc2)c2ccccc21	0[10 µM]	-	-	?	?	-
N#CCCN(C(=O)CCl)c1cccc(Cl)c1	0	-	-	18µM	0	-
O=C(Nc1nnc(C2CC2)s1)C1CCCCN1S(=O)(=O)c1ccccc1 (stereo not drawn)	0	-	-	0	0	-
CCCCCCCn1ccc(O)c(CC(=O)OC)c1=O	0[10 µM]	-	-	0	0	-
Cc1oncc1C(=S)Nc1ccccc1	0	-92	0	0	0	0
Cc1ccc(C)c(N2CN(CCC3=CCCCC3)CNC2=S)c1	0[10 µM]	-	-	0[9.22 µM]	0	-
O=C(NCc1ccc2c(c1)OCO2)c1ccc(COc2cccc(Cl)c2)o1	0[10 µM]	0	0	28µM	?	0
Cc1nc(NCc2ccccc2)c2nc(-c3ccccc3)n(CC3CCN(C)CC3)c2n1	0	-	0	-	-	-
CN(Cc1nc(-c2cccnc2)no1)S(=O)(=O)c1ccc(Br)cc1	0[10 µM]	0	0	22µM	0	0
COc1cccc(C(=O)Nc2cccc(NC(C)=O)c2)c1	0	0	0	0	0	0
